{
  "source": "PubChem BioAssay (NCI)",
  "note": "The panel holds about 79,000 compounds, 15% with a hit somewhere; the sample as a whole holds those more often. Active and inactive are the calls of the source. No stated cut-off is given here; in the data, active means growth inhibition above about 70%; inactive means the rest.",
  "data": [
    {"test": "NCI Yeast Anticancer Drug Screen. Data for the rad50 strain (AID 155);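 further: 0% = growth of vehicle-only cultures of the same strain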", "conditions": "S. cerevisiae rad50 strain growth inhibition; at 5.0 µM (retest, dose inferred, filed as 0.5); hits give high values", "method_in_brief": "(§1)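 Growth of the mutant yeast was measured after compound exposure and referenced to vehicle-treated cultures.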", "values": [
      {"smiles": "O=C(O)/C=C/C(=O)Nc1cccc2ccccc12", "growth inhibition": "40% (inactive)"},
      {"smiles": "CCCCCN=C(C)C(C)=NCCCCC", "growth inhibition": "-15% (inactive)"},
      {"smiles": "Oc1ccc(N=Nc2ccccc2)c(O)c1.Oc1ccc(N=Nc2ccccc2)c(O)c1.[Cu]", "growth inhibition": "13% (inactive)"},
      {"smiles": "NNc1c(Cl)cc(Cl)cc1Cl", "growth inhibition": "44% (inactive)"},
      {"smiles": "C=C1C[C@H](O)[C@H]2C(C[Se]c3ccccc3)C(=O)O[C@@H]2[C@H]2[C@H](C)C(O)C[C@@H]12", "note": "(stereo not given in full)", "growth inhibition": "2% (inactive)"},
      {"smiles": "O=C(CBr)Oc1ccc(-c2cccc(Br)c2)cc1", "growth inhibition": "1% (inactive)"},
      {"smiles": "CCCCC1=NCCc2c1cc1c([nH]c3ccccc31)c2C", "growth inhibition": "-3% (inactive)"},
      {"smiles": "CCOC(=O)NC(=S)Nc1ccsc1", "growth inhibition": "0% (inactive)"},
      {"smiles": "CCCCCCCCCCCCCCCCNC(C)c1ccccc1", "note": "(stereo not given)", "growth inhibition": "0% (inactive)"},
      {"smiles": "Cc1ccc(C2(O)CC(c3ccc([N+](=O)[O-])o3)=NN2C(=O)COc2ccc(Cl)cc2)cc1", "note": "(stereo not given)", "growth inhibition": "46% (inactive)"},
      {"smiles": "CCOC(=O)/C(C#N)=C/c1ccccc1Br", "growth inhibition": "11% (inactive)"},
      {"smiles": "CCCCCCCCCCCCCCCCNCCCCCCCC(=O)O", "growth inhibition": "-1% (inactive)"},
      {"smiles": "CC[N+]1(C)CCC(O)(c2ccc(Cl)c(Cl)c2)C(C(=O)c2ccc(Cl)c(Cl)c2)C1", "note": "(stereo not given)", "growth inhibition": "15% (inactive)"},
      {"smiles": "CC(=O)Nc1nnc(-c2coc3ccccc3c2=O)s1", "growth inhibition": "7% (inactive)"},
      {"smiles": "CCC(C)(C)NCCCCCNc1cc(OC)cc2cccnc12", "growth inhibition": "-2% (inactive)"},
      {"smiles": "CSC(=Nc1ccccc1)/N=C(\\SCc1ccccc1)N(C)C", "growth inhibition": "45% (inactive)"},
      {"smiles": "N=Cc1cc([N+](=O)[O-])ccc1O", "growth inhibition": "-5% (inactive)"},
      {"smiles": "CCCCCCCC(=O)/C=C/c1ccc(C)cc1", "growth inhibition": "-161% (inactive)"},
      {"smiles": "Cc1ccc(S(=O)(=O)N/N=C2/CC[C@H](C(C)(C)C)C[C@@H]2C)cc1", "growth inhibition": "9% (inactive)"},
      {"smiles": "Nc1ccc2c(c1)CCc1ccccc1-2", "growth inhibition": "1% (inactive)"},
      {"smiles": "CN(C)CCC(=O)[C@@]1(O)CC[C@H]2[C@@H]3CC=C4C[C@@H](O)CC[C@]4(C)[C@H]3CC[C@@]21C", "growth inhibition": "25% (inactive)"},
      {"smiles": "CC(=O)OC1COC(N2C(=O)C(=O)c3cc(Br)ccc32)C(OC(C)=O)C1OC(C)=O", "note": "(stereo not given)", "growth inhibition": "-11% (inactive)"},
      {"smiles": "Cc1ccc(N2CCN(c3c(N)cncc3Br)CC2)cc1", "growth inhibition": "-4% (inactive)"},
      {"smiles": "O=C(O)c1ccccc1SC(Sc1ccccc1C(=O)O)c1cccc(Cl)c1", "growth inhibition": "8% (inactive)"},
      {"smiles": "CC[N+](C)(CC)CCC(=O)/C=C/c1ccccc1", "growth inhibition": "15% (inactive)"},
      {"smiles": "COc1ccc(C(C)c2cc3c(cc2OC/C(C)=N/NC(N)=O)OCO3)cc1", "note": "(stereo not given)", "growth inhibition": "61% (inactive)"},
      {"smiles": "CN=C(N)N/N=C(\\C)c1ccc2c(c1)Cc1cc(Cl)ccc1-2", "growth inhibition": "34% (inactive)"},
      {"smiles": "CCCCCCCCN/N=C(/C)CCCCCO", "growth inhibition": "-6% (inactive)"},
      {"smiles": "O=[N+]([O-])c1cccc2c(O)cccc12", "growth inhibition": "3% (inactive)"},
      {"smiles": "O=C1C(=O)c2ccccc2C(O)=C1Sc1ccccc1", "growth inhibition": "23% (inactive)"},
      {"smiles": "CC(=O)N(O)c1ccc2c(c1)Cc1cc(F)ccc1-2", "growth inhibition": "75% (active)"},
      {"smiles": "CC12CCC(=O)C=C1CCC1C2CCC2(C)C(c3cnc[nH]3)CCC12", "note": "(stereo not given)", "growth inhibition": "51% (inactive)"},
      {"smiles": "O=C1OC(C2OC(=O)C(=O)C2C(=O)c2ccc(Cl)c(Cl)c2)C(C(=O)c2ccc(Cl)c(Cl)c2)C1=O", "note": "(stereo not given)", "growth inhibition": "7% (inactive)"},
      {"smiles": "CC/C(C)=C1\\CCC(CN2CCOCC2)C1=O", "note": "(stereo not given)", "growth inhibition": "24% (inactive)"},
      {"smiles": "COc1ccc(C2CC(=O)CC(=O)C2)cc1", "growth inhibition": "-6% (inactive)"},
      {"smiles": "Cc1ccc(O)c(C(c2ccc([N+](=O)[O-])cc2)c2cc(C)ccc2O)c1", "growth inhibition": "68% (inactive)"},
      {"smiles": "O=C1OS(=O)(=O)c2cc3c(cc21)C1C(C2C3C3(Cl)C(Cl)=C(Cl)C2(Cl)C3(Cl)Cl)C2(Cl)C(Cl)=C(Cl)C1(Cl)C2(Cl)Cl", "note": "(stereo not given)", "growth inhibition": "-18% (inactive)"},
      {"smiles": "CCOC(=O)C1SC(=S)N(C)C1=O", "note": "(stereo not given)", "growth inhibition": "3% (inactive)"},
      {"smiles": "O=C(c1ccc(Cl)c([N+](=O)[O-])c1)c1ccc(Cl)c([N+](=O)[O-])c1", "growth inhibition": "21% (inactive)"},
      {"smiles": "Cc1cc[c]([Sn]([Cl])([O][Sn]([Cl])([c]2ccc(C)cc2)[c]2ccc(C)cc2)[c]2ccc(C)cc2)cc1", "growth inhibition": "17% (inactive)"}
    ]},
    {"test": "NCI Yeast Anticancer Drug Screen. Data for the rad50 strain (AID 155);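 further: 0% = growth of vehicle-only cultures of the same strain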", "conditions": "S. cerevisiae rad50 strain growth inhibition; at 50.0 µM (retest, dose inferred, filed as 5.0); hits give high values", "method_in_brief": "as §1", "values": [
      {"smiles": "O=C(O)/C=C/C(=O)Nc1cccc2ccccc12", "growth inhibition": "40% (inactive)"},
      {"smiles": "CCCCCN=C(C)C(C)=NCCCCC", "growth inhibition": "70% (active)"},
      {"smiles": "Oc1ccc(N=Nc2ccccc2)c(O)c1.Oc1ccc(N=Nc2ccccc2)c(O)c1.[Cu]", "growth inhibition": "96% (active)"},
      {"smiles": "NNc1c(Cl)cc(Cl)cc1Cl", "growth inhibition": "93% (active)"},
      {"smiles": "C=C1C[C@H](O)[C@H]2C(C[Se]c3ccccc3)C(=O)O[C@@H]2[C@H]2[C@H](C)C(O)C[C@@H]12", "note": "(stereo not given in full)", "growth inhibition": "35% (inactive)"},
      {"smiles": "O=C(CBr)Oc1ccc(-c2cccc(Br)c2)cc1", "growth inhibition": "99% (active)"},
      {"smiles": "CCCCC1=NCCc2c1cc1c([nH]c3ccccc31)c2C", "growth inhibition": "57% (inactive)"},
      {"smiles": "CCOC(=O)NC(=S)Nc1ccsc1", "growth inhibition": "-7% (inactive)"},
      {"smiles": "CCCCCCCCCCCCCCCCNC(C)c1ccccc1", "note": "(stereo not given)", "growth inhibition": "-3% (inactive)"},
      {"smiles": "Cc1ccc(C2(O)CC(c3ccc([N+](=O)[O-])o3)=NN2C(=O)COc2ccc(Cl)cc2)cc1", "note": "(stereo not given)", "growth inhibition": "46% (inactive)"},
      {"smiles": "CCOC(=O)/C(C#N)=C/c1ccccc1Br", "growth inhibition": "18% (inactive)"},
      {"smiles": "CCCCCCCCCCCCCCCCNCCCCCCCC(=O)O", "growth inhibition": "64% (inactive)"},
      {"smiles": "CC[N+]1(C)CCC(O)(c2ccc(Cl)c(Cl)c2)C(C(=O)c2ccc(Cl)c(Cl)c2)C1", "note": "(stereo not given)", "growth inhibition": "99% (active)"},
      {"smiles": "CC(=O)Nc1nnc(-c2coc3ccccc3c2=O)s1", "growth inhibition": "0% (inactive)"},
      {"smiles": "CCC(C)(C)NCCCCCNc1cc(OC)cc2cccnc12", "growth inhibition": "67% (inactive)"},
      {"smiles": "CSC(=Nc1ccccc1)/N=C(\\SCc1ccccc1)N(C)C", "growth inhibition": "98% (active)"},
      {"smiles": "N=Cc1cc([N+](=O)[O-])ccc1O", "growth inhibition": "94% (active)"},
      {"smiles": "CCCCCCCC(=O)/C=C/c1ccc(C)cc1", "growth inhibition": "-136% (inactive)"},
      {"smiles": "Cc1ccc(S(=O)(=O)N/N=C2/CC[C@H](C(C)(C)C)C[C@@H]2C)cc1", "growth inhibition": "96% (active)"},
      {"smiles": "Nc1ccc2c(c1)CCc1ccccc1-2", "growth inhibition": "40% (inactive)"},
      {"smiles": "CN(C)CCC(=O)[C@@]1(O)CC[C@H]2[C@@H]3CC=C4C[C@@H](O)CC[C@]4(C)[C@H]3CC[C@@]21C", "growth inhibition": "70% (active)"},
      {"smiles": "CC(=O)OC1COC(N2C(=O)C(=O)c3cc(Br)ccc32)C(OC(C)=O)C1OC(C)=O", "note": "(stereo not given)", "growth inhibition": "20% (inactive)"},
      {"smiles": "Cc1ccc(N2CCN(c3c(N)cncc3Br)CC2)cc1", "growth inhibition": "-4% (inactive)"},
      {"smiles": "O=C(O)c1ccccc1SC(Sc1ccccc1C(=O)O)c1cccc(Cl)c1", "growth inhibition": "92% (active)"},
      {"smiles": "CC[N+](C)(CC)CCC(=O)/C=C/c1ccccc1", "growth inhibition": "54% (inactive)"},
      {"smiles": "COc1ccc(C(C)c2cc3c(cc2OC/C(C)=N/NC(N)=O)OCO3)cc1", "note": "(stereo not given)", "growth inhibition": "93% (active)"},
      {"smiles": "CN=C(N)N/N=C(\\C)c1ccc2c(c1)Cc1cc(Cl)ccc1-2", "growth inhibition": "37% (inactive)"},
      {"smiles": "CCCCCCCCN/N=C(/C)CCCCCO", "growth inhibition": "4% (inactive)"},
      {"smiles": "O=[N+]([O-])c1cccc2c(O)cccc12", "growth inhibition": "58% (inactive)"},
      {"smiles": "O=C1C(=O)c2ccccc2C(O)=C1Sc1ccccc1", "growth inhibition": "92% (active)"},
      {"smiles": "CC(=O)N(O)c1ccc2c(c1)Cc1cc(F)ccc1-2", "growth inhibition": "37% (inactive)"},
      {"smiles": "CC12CCC(=O)C=C1CCC1C2CCC2(C)C(c3cnc[nH]3)CCC12", "note": "(stereo not given)", "growth inhibition": "75% (active)"},
      {"smiles": "O=C1OC(C2OC(=O)C(=O)C2C(=O)c2ccc(Cl)c(Cl)c2)C(C(=O)c2ccc(Cl)c(Cl)c2)C1=O", "note": "(stereo not given)", "growth inhibition": "97% (active)"},
      {"smiles": "CC/C(C)=C1\\CCC(CN2CCOCC2)C1=O", "note": "(stereo not given)", "growth inhibition": "61% (inactive)"},
      {"smiles": "COc1ccc(C2CC(=O)CC(=O)C2)cc1", "growth inhibition": "-23% (inactive)"},
      {"smiles": "Cc1ccc(O)c(C(c2ccc([N+](=O)[O-])cc2)c2cc(C)ccc2O)c1", "growth inhibition": "95% (active)"},
      {"smiles": "O=C1OS(=O)(=O)c2cc3c(cc21)C1C(C2C3C3(Cl)C(Cl)=C(Cl)C2(Cl)C3(Cl)Cl)C2(Cl)C(Cl)=C(Cl)C1(Cl)C2(Cl)Cl", "note": "(stereo not given)", "growth inhibition": "58% (inactive)"},
      {"smiles": "CCOC(=O)C1SC(=S)N(C)C1=O", "note": "(stereo not given)", "growth inhibition": "99% (active)"},
      {"smiles": "O=C(c1ccc(Cl)c([N+](=O)[O-])c1)c1ccc(Cl)c([N+](=O)[O-])c1", "growth inhibition": "93% (active)"},
      {"smiles": "Cc1cc[c]([Sn]([Cl])([O][Sn]([Cl])([c]2ccc(C)cc2)[c]2ccc(C)cc2)[c]2ccc(C)cc2)cc1", "growth inhibition": "57% (inactive)"}
    ]}
  ]
}
